Experimental data from PubChem BioAssay.
Unmarked numbers belong to inactive results. Active and inactive are the calls of the source. Unless noted, no stated cut-off is given here; in the data, active means inhibition above about 28%; inactive means the rest.

Experiments:
[1] = StAR promoter reporter inhibitors, counter-screen for LRH-1 inverse agonist project, cell-based, luminescence, high throughput (AID 651611); settings: StAR promoter luciferase reporter counterscreen, at 3.6 µM, hits give high values
[2] = molecular target: Nuclear receptor subfamily 5 group A member 2 (Homo sapiens) (UniProt O00482); assay: LRH-1 (NR5A2) inverse agonists, retest, confirmation, cell-based, luminescence (AID 651613; in the data active means inhibition above about 42%;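 further: HEK293T cells co-transfected with LRH-1 and StAR promoter luciferase reporter; 0% = vehicle wells and 100% = parental cells lacking receptor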); settings: cell-based LRH-1 luciferase reporter, inverse agonism; at 3.6 µM; hits give high values
[3] = molecular target: Steroidogenic factor 1 (Homo sapiens) (UniProt Q13285); assay: SF1 (NR5A1) inverse agonists, counter-screen for LRH-1 inverse agonist project, cell-based, luminescence, high throughput (AID 651614; in the data active means inhibition above about 44%;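 further: cells cotransfected with StAR promoter reporter and SF1 expression vector; 0% = vehicle on cells with receptor and 100% = vehicle on cells lacking receptor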); settings: cell-based SF1 luciferase reporter, at 3.6 µM, hits give high values
[4] = VP16 transactivation reporter inhibitors, counter-screen for LRH-1 inverse agonist project, cell-based, luminescence, high throughput (AID 651615; in the data active means inhibition above about 33%); settings: Gal4-VP16 luciferase reporter cells, at 3.6 µM, hits give high values

Chain of Steroidogenic factor 1 (Homo sapiens) (Q13285 whole entry, looked up, the tested form may be a part): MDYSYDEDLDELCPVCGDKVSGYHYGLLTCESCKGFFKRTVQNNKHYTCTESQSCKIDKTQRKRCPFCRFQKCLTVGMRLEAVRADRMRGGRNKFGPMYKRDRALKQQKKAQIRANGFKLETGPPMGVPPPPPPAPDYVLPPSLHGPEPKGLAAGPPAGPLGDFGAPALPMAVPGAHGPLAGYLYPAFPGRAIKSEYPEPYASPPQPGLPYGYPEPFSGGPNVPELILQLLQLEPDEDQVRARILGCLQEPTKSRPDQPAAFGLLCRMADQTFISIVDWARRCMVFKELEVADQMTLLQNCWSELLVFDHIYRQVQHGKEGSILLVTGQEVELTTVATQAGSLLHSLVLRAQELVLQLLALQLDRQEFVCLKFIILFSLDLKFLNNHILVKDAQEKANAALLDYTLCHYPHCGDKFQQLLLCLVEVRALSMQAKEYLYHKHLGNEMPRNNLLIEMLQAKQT
Chain of Nuclear receptor subfamily 5 group A member 2 (Homo sapiens) (O00482 whole entry, looked up): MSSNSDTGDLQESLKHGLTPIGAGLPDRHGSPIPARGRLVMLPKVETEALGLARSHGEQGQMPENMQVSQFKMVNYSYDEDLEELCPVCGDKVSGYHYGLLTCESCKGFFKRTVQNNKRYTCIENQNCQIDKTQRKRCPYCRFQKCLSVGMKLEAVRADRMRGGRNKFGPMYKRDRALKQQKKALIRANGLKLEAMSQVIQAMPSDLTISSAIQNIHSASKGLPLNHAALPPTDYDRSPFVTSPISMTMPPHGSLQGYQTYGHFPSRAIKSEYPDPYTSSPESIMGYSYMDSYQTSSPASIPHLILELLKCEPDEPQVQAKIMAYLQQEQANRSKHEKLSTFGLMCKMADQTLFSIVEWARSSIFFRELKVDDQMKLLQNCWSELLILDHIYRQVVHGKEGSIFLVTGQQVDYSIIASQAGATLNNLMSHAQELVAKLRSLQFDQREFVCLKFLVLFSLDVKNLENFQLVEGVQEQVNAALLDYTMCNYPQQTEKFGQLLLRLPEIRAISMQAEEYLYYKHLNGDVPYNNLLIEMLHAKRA

SMILES	inhibition [1]	inhibition [2]	inhibition [3]	inhibition [4]
COc1ccc(-c2oc(=O)c3cc(OC)c(OC)cc3c2C#CCCO)cc1	33.4% (active)	28.7%	29.1%	-1.67%
O=C(Nc1ccccc1C(=O)Nc1nccs1)c1ccccc1	15.4%	52.8% (active)	47.8% (active)	2.34%
Nc1ccc(Br)c2cccnc12	3.69%	26.2%	24.8%	-9.28%
COc1ccc(NC(=O)CSC2=NCCN2)cc1	-2.78%	31.3%	15.1%	-3.5%
COC(=O)c1ccc(CNC(=O)COC(=O)c2cc(Cl)nc(Cl)c2)cc1	11.2%	52.4% (active)	37.1%	11.2%
Cc1onc(-c2c(F)cccc2Cl)c1C(=O)c1ccc(F)cc1	2%	46.1% (active)	46.2% (active)	-8.21%
O=C(CCl)NCCCN(C(=O)C(Cl)Cl)c1ccc([N+](=O)[O-])cc1	16.7%	59.2% (active)	53.5% (active)	-8.07%
CCn1cc(Br)c(C(=O)Nc2ccccc2C(=O)OC)n1	7.57%	47.4% (active)	46.6% (active)	-5.16%
CNc1nc2sc3c(c2c(=O)n1C)CC(C)(C)SC3	2.32%	34.9%	45.6% (active)	-1.52%
O=C(OCC(=O)N1CCN(c2ccccc2)CC1)c1ccc2ccccc2n1	9.44%	33%	22.3%	2.06%
O=[N+]([O-])c1cccc(-c2ccc(/C=N/NC(=S)NCc3ccco3)o2)c1	10.6%	48.5% (active)	51.2% (active)	-3.67%
COc1ccc(NC(=O)C2=CC(c3ccc(OC)c(OC)c3)=NS(=O)(=O)N2C)cc1	1.44%	56.3% (active)	49.4% (active)	18.4%
CCOCC(=O)Nc1ccc([N+](=O)[O-])cc1C	9%	59.1% (active)	57.7% (active)	4.94%
Cc1ccc(-n2c(SCC(=O)NCc3ccco3)nc3sc4c(c3c2=O)CC(C)(C)SC4)cc1	17.6%	56.1% (active)	44.8% (active)	6.61%
O=Cc1ccc(N2CCCCCC2)cc1	3.14%	57.1% (active)	56% (active)	-13.3%
Cc1nnc(SCC(=O)Nc2sc3c(c2C(N)=O)CCCC3)[nH]c1=O	10.4%	46.6% (active)	29.9%	-3.51%
O=C(NC1CCCCC1)c1ccc([N+](=O)[O-])o1	24.6%	54.9% (active)	54.4% (active)	-17.1%
CN(CCc1ccccc1)C(=O)c1ccc(NC(=O)Cc2ccc(NC(=O)C3CCCN(C(=O)CCc4ccccc4)C3)cc2)cc1 (stereo not drawn)	30.9% (active)	62.4% (active)	64.5% (active)	59.8% (active)
COc1cc(C(=O)Nc2ccccc2C(=O)Nc2ccccn2)cc(OC)c1OC	61.2% (active)	45.9% (active)	62.1% (active)	-2.31%
Cc1nnc(SCC(=O)Nc2ccc(N3CCN(S(C)(=O)=O)CC3)cc2)o1	-2.52%	50.8% (active)	50.2% (active)	-9.83%
COc1cc2c3c(cccc3c1)C(=O)N(CCN1CCCC1)C2=O	12.7%	72.8% (active)	49.7% (active)	70.9% (active)
Cc1cccc(CN2C(=O)CSc3ccc(C(=O)NC4CC4)cc32)c1	10.4%	62.2% (active)	51.8% (active)	-6.63%
COc1ccc(OC)c(C2C3=C(COC3=O)Nc3cc4c(cc32)OCO4)c1 (stereo not drawn)	57.4% (active)	27.6%	41.7%	27.9%
CCCc1cc(=O)n2nc(N3CCC(C(=O)N4CCN(c5ccc(OC)cc5)CC4)CC3)sc2n1	12.6%	56.5% (active)	55.1% (active)	49.8% (active)
Cc1ccnc2nc(C(=O)OCC(=O)Nc3ccc([N+](=O)[O-])cc3Br)nn12	9.71%	38.9%	32.1%	-0.95%
COc1ccc2nc(N3CCC(O)CC3)c(C#N)cc2c1	-24.2%	43.6% (active)	44.9% (active)	-30.6%
COc1cccc(C(=O)N/N=C2/SCC(=O)N2CCc2ccc(OC)c(OC)c2)c1	10.8%	31.3%	36.8%	-5.38%
